Only some compounds are listed: those with a hit (about 6.6% of all), similar ones and a draw of the others.
BoNT A protease: blocks Botulinum neurotoxin A light chain protease; multiplex microsphere protease substrate cleavage, flow cytometry; inhibition, % at 10 µM; 360,000 tested, 0.17% active; note: plate controls were buffer without enzyme for full effect and enzyme alone for no effect
Mtb FBA inh: inhibitors of M. tuberculosis fructose-bisphosphate aldolase; purified M. tuberculosis FBA, fluorescence read-out; P9WQA3; inhibition, % at 1 µM; 360,000 tested, 2.3% active; AID 588726; in the data active = inhibition above about 27%;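 note: 0% = vehicle and 100% = reference inhibitor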
GDH-TPI inh: inhibits GDH-TPI coupling enzymes, artifact for Mtb FBA screen | GDH-TPI coupled enzyme counterscreen, NADH absorbance | 360,000 tested, 1.2% active | inhibition, % at 4.8 µM; in the data active = inhibition above about 30%;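 note: 0% = DMSO wells and 100% = wells lacking the enzyme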
Bead autofluor: counter-screen for toxin protease inhibitors: compound fluorescence | compound autofluorescence counterscreen, microsphere flow cytometry; stronger effect = higher value | fluorescence intensity (no concentration beside the values) | 360,000 tested, 3.1% active; in the data active = fluorescence intensity above about 16000; inconclusive = no clear call, values can overlap the other calls
BoNT F protease: blocks Botulinum neurotoxin F light chain protease | Multiplex microsphere protease cleavage assay, flow cytometry | inhibition, % at 10 µM | 360,000 tested, 0.22% active | AID 588497; in the data active = inhibition above about 35%, passing the limit was not always enough; inconclusive = no clear call, values can overlap the other calls; note: plate controls were buffer without enzyme for full effect and enzyme alone for no effect
Anthrax LF inh2: inhibitors of Bacillus anthracis lethal factor protease; inhibition, % at 10 µM; multiplex microsphere protease cleavage assay, LF; P15917; 360,000 tested, 0.12% active; AID 588501; note: plate controls were buffer without enzyme for full effect and enzyme alone for no effect
Numbers without * were called inactive; u = inconclusive; x = not tested or not shown; + = active, no number. Cut-off read from the data, not from the text of the source, unless noted: active = inhibition above about 30%; inconclusive = no clear call, values can overlap the other calls; inactive = below that.

SMILES	BoNT A protease	Mtb FBA inh	GDH-TPI inh	Bead autofluor	BoNT F protease	Anthrax LF inh2
CN(C)CCOCCP(=O)(c1ccccc1)c1ccccc1	1.3	0.8	9.5	23350*	4.3	1.6
COc1ccc(NC(=O)CC2SC(=N)N(c3ccccc3)C2=O)c(OC)c1 (configuration not stated)	-0.3	-3.0	0.6	4503	-0.2	-0.4
Cc1[nH]c2ccccc2c1/C=N/NC(=O)CNC(=O)c1ccc2c(c1)OCCO2	-0.5	3.6	31.7*	4367	-5.0	-7.5
CCNC(=O)NC(=O)COC(=O)C1CSC2(C)CCC(=O)N12 (configuration not stated)	-0.5	2.7	11.7	2546	-1.7	-1.2
COc1ccccc1NC(=O)N(Cc1cc2cc(OC)c(OC)cc2[nH]c1=O)CC1CCCO1 (configuration not stated)	0.6	19.4	34.3*	2992	0.0	-5.9
O=C(NN=Cc1ccc(OC(F)F)cc1)c1ccc(NS(=O)(=O)c2cccs2)cc1	-0.4	-0.3	33.3*	4098	-2.6	-6.2
O=C(NC1CCCCC1)N1Cc2cc(-c3cccc(F)c3)ccc2-n2nncc2C1	0.0	0.7	x	4300	-6.6	-10.2
CCN(CC)C(=O)[C@H]1C[C@H](CC(=O)NCc2ccco2)C(=O)N2CCc3c([nH]c4cc(-c5ccco5)ccc34)[C@]12C	0.1	26.8	-4.5	3348	4.7	-6.4
Cc1[nH]c2ccccc2c1C(O)c1ccncc1 (configuration not stated)	-0.5	-0.7	5.1	4901	-4.9	-4.0
O=C(NNC(=S)Nc1cccc2ccccc12)c1cccc(Br)c1	-0.6	8.8	35.0*	8580	-7.2	-4.0
CN(Cc1nccn1C)C(=O)CCc1nnc(CCC2CCCCC2)o1	-1.1	-1.8	6.5	2080	-2.9	-1.6
CC(C)(C)OC(=O)N1CCCC1C(=O)N1CCc2ccccc21 (configuration not stated)	u	-1.3	1.0	16582*	14.4	-24.6
O=C(COC(=O)C1CSC2(c3ccc(F)cc3)CCC(=O)N12)NC(=O)NC1CCCC1 (configuration not stated)	-0.7	-0.5	3.1	4438	4.9	2.5
CCOc1ccc(S(=O)(=O)n2cc(-c3ccccc3)c(N)n2)cc1	-2.5	0.1	-0.6	23986*	-3.6	-3.0
C/C(=N\NC(=O)c1nn(C)c(C)c1Br)c1ccc(NC(=O)c2ccccc2F)cc1	0.9	-1.3	6.5	9836	8.2	-2.4
O=C(NC1CCCCC1)c1cc(-c2cccc(Cl)c2)on1	3.3	-1.4	3.8	5670	1.0	4.2
O=[N+]([O-])c1ncccc1OCc1ccc(Br)cc1F	-4.2	1.1	-8.8	3713	-8.0	-17.3
Nc1ccc(-c2nc3ccc(N)cc3[nH]2)cc1	-1.3	+	17.9	3477	-65.7	-31.2
CCc1nc2c(OCC3COc4ccccc4O3)cccn2c1N(C)C(=O)c1cccs1 (configuration not stated)	0.2	0.8	7.5	2970	-1.9	1.2
Cn1c(CO)cnc1SCc1c(Cl)cccc1Cl	u	-2.2	14.8	22193*	-1.2	-1.3
COc1ccc(NC(=O)NCC(C)CSc2ccc(C)cc2)c(OC)c1 (configuration not stated)	-1.6	-1.2	-9.5	3713	6.9	1.0
Cc1c(NC(=O)CSc2nccn2C)c(=O)n(-c2ccccc2)n1C	u	1.7	5.0	16417*	0.2	-1.0
CC(C)[C@H](NC(=O)c1cccc(S(=O)(=O)N2CCCC2)c1)c1nc2ccccc2[nH]1	-0.7	-0.5	15.5	2380	-4.5	-2.7
COc1cc(C2Nc3ccc4ccccc4c3C3=C2C(=O)CC(C)(C)C3)ccc1OC(C)C(=O)O (configuration not stated)	2.0	183.2*	4.3	3871	-0.8	11.5
COc1ccc2cc3c(N)nn(C(=O)c4ccc(F)cc4)c3nc2c1	1.4	1.4	41.2*	3649	-8.0	-3.3
SMILES	BoNT A protease	Mtb FBA inh	GDH-TPI inh	Bead autofluor	BoNT F protease	Anthrax LF inh2
CCOC(=O)C(=CNc1cccc(C)c1C)C(=O)OCC	0.1	-1.8	14.7	11391	-1.0	-3.5
CCN(CC)c1ccc(/C=N/n2c(C)cc(C)cc2=O)cc1	3.5	-1.8	33.0*	19156*	6.1	-2.3
CC(C)OC(=O)CSc1nnc(Cc2ccccc2)n1C	-0.7	2.0	6.6	16479*	-2.0	-0.8
O=C(N/N=C/c1cc([N+](=O)[O-])cc([N+](=O)[O-])c1O)C(O)(c1ccccc1)c1ccccc1	-3.0	-13.1	4.0	9225	-7.2	-3.0
Cc1c(C#N)c2ncnc(-c3ccccc3)c2n1-c1ccccc1	-0.6	4.4	5.1	23956*	-4.1	-2.4
O=C(CN1C(=O)c2ccccc2C1=O)OCC(=O)c1ccccc1	-0.1	2.0	3.6	5993	-10.0	-6.5
Cc1ccc(C(=O)Nc2ccc(O)cc2C(=O)O)cc1C	u	-3.0	11.8	10825	29.5	4.1
O=C(C=Cc1ccc2c(c1)OCO2)C1CC1	-0.3	0.7	36.0*	3944	-7.6	-4.9
CC1(C)C(c2ccccc2)=NC(c2cccnc2)N1O (configuration not stated)	u	-0.3	4.8	21816*	0.0	0.2
CCn1c2ccccc2c2nc3cc(S(=O)(=O)N4CCOCC4)ccc3nc21	39.6*	-1.5	21.3	7049	26.6	33.0*
Cc1ccc(N2C(=O)CSC2c2c(F)cccc2Cl)cc1 (configuration not stated)	u	-2.6	4.8	17035*	13.1	-10.8
CCNC(=O)C1(C)CCN(C(=O)c2cccc(OC(F)(F)F)c2)C1 (configuration not stated)	0.0	2.0	-4.0	4018	-1.0	3.4
Cc1ccc(C(=O)Nc2nc(=O)n(C)s2)cc1	u	-4.6	3.6	22548*	0.2	-1.7
CC(C)c1ccc(S(=O)(=O)N2CCN(C(=O)c3cccc(F)c3)CC2)cc1	-0.4	-1.7	4.1	5286	-1.9	-3.3
CCC(C)c1c(O)nc(SCC(=O)N2CCOCC2)[nH]c1=O (configuration not stated)	-3.8	-1.8	6.6	17264*	-6.6	-5.6
CCC(=O)Nc1ccc(S(=O)(=O)Nc2cc(C)on2)cc1	0.3	-1.3	-5.5	10473	-0.7	-4.0
COc1ccc(CN(C)C(=O)c2ccc(NS(=O)(=O)c3ccc(F)cc3)cc2)c(OC)c1OC	1.6	-0.8	-13.0	6190	1.4	-0.5
O=C(NCc1ccc(Cl)cc1)c1noc2c1CCCC2	-1.3	1.2	4.8	8038	-3.7	-5.8
Cc1ccccc1-c1nc(CN2CCC(C(=O)NCC3CCCO3)CC2)c(C)o1 (configuration not stated)	-3.7	-1.0	16.0	25315*	-6.4	-7.7
O=C(N/N=C/c1ccc([N+](=O)[O-])cc1)c1ccc(NS(=O)(=O)c2cccs2)cc1	-0.6	-4.6	41.2*	3383	-13.5	-10.6

Source: PubChem
